Results reported in PubChem BioAssay AID1159580 (chemical genetic matrix, 2015).
The campaign covered roughly 5,500 compounds. About 2,000 (36%) were called active. Not shown: some 18% with an inconclusive outcome. No stated cut-off is given here; in the data, active means normalized growth mostly below about 0.91 (no sharp cut-off); inconclusive means no clear call, values can overlap the other calls; inactive means mostly above about 0.92. The list shows a part of the results.

Test: chemical genetic growth profiling, strain panel (AID 1159580);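 further: tested at 20 µM; growth read once vehicle control cultures reached saturation at 30 °C; 1 = growth at the plate median or of vehicle wells; lower values mean less growth of the strain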
Settings: growth OD

Measured: normalized growth

CC(=O)O[C@H]1C[C@@]2(C)[C@H](c3ccoc3)OC(=O)[C@H]3O[C@]32[C@@]2(C)C1[C@]1(C)C(C[C@H]2OC(C)=O)C(C)(C)[C@H](OC(C)=O)C[C@@H]1OC(C)=O (some centres not stated)
inactive: S. cerevisiae deletion strains, locus YAL013W, strain DEP1, hits give low values 0.999 | S. cerevisiae deletion strains, locus YAL021C, strain ccr4, hits give low values 1.04 | S. cerevisiae deletion strains, locus YAL026C, strain drs2, hits give low values 0.97 | S. cerevisiae deletion strains, locus YAL030W, strain snc1, hits give low values 0.997 | S. cerevisiae deletion strains, locus YBL061C, strain skt5, hits give low values 0.993 | S. cerevisiae deletion strains, locus YBR009C, strain hhf1, hits give low values 1.05 | S. cerevisiae deletion strains, locus YBR021W, strain FUR4, hits give low values 1.02 | S. cerevisiae deletion strains, locus YBR023C, strain chs3, hits give low values 1 | S. cerevisiae deletion strains, locus YBR171W, strain sec66, hits give low values 0.958 | S. cerevisiae deletion strains, locus YBR229C, strain ROT2, hits give low values 0.949 | S. cerevisiae deletion strains, locus YBR231C, strain swc5, hits give low values 1 | S. cerevisiae deletion strains, locus YBR279W, strain paf1, hits give low values 0.998 | S. cerevisiae deletion strains, locus YCL011C, strain gbp2, hits give low values 0.998 | S. cerevisiae deletion strains, locus YCL016C, strain dcc1, hits give low values 1.05 | S. cerevisiae deletion strains, locus YCL029C, strain bik1, hits give low values 0.971 | S. cerevisiae deletion strains, locus YCL061C, strain MRC1, hits give low values 1 | S. cerevisiae deletion strains, locus YCL069W, strain vba3, hits give low values 0.975 | S. cerevisiae deletion strains, locus YCR088W, strain abp1, hits give low values 0.99 | S. cerevisiae deletion strains, locus YDL005C, strain med2, hits give low values 0.968 | S. cerevisiae deletion strains, locus YDL035C, strain GPR1, hits give low values 0.968 | S. cerevisiae deletion strains, locus YDL040C, strain nat1, hits give low values 0.99 | S. cerevisiae deletion strains, locus YDL074C, strain BRE1, hits give low values 0.999 | S. cerevisiae deletion strains, locus YDL101C, strain DUN1, hits give low values 0.974 | S. cerevisiae deletion strains, locus YDL134C, strain PPH21, hits give low values 0.986 | S. cerevisiae deletion strains, locus YDL185W, strain tfp1, hits give low values 0.953 | S. cerevisiae deletion strains, locus YDL192W, strain arf1, hits give low values 0.992 | S. cerevisiae deletion strains, locus YDR001C, strain nth1, hits give low values 0.989 | S. cerevisiae deletion strains, locus YDR069C, strain doa4, hits give low values 0.972 | S. cerevisiae deletion strains, locus YDR101C, strain arx1, hits give low values 0.946 | S. cerevisiae deletion strains, locus YDR137W, strain rgp1, hits give low values 1 | S. cerevisiae deletion strains, locus YDR159W, strain sac3, hits give low values 0.918 | S. cerevisiae deletion strains, locus YDR162C, strain NBP2, hits give low values 1.01 | S. cerevisiae deletion strains, locus YDR195W, strain ref2 0.981 | S. cerevisiae deletion strains, locus YDR297W, strain sur2, hits give low values 0.982 | S. cerevisiae deletion strains, locus YDR318W, strain mcm21, hits give low values 0.973 | S. cerevisiae deletion strains, locus YDR334W, strain swr1, hits give low values 0.975 | S. cerevisiae deletion strains, locus YDR335W, strain msn5, hits give low values 0.997 | S. cerevisiae deletion strains, locus YDR388W, hits give low values 0.983 | S. cerevisiae deletion strains, locus YDR392W, strain spt3, hits give low values 1 | S. cerevisiae deletion strains, locus YDR502C, strain sam2, hits give low values 0.987 | S. cerevisiae deletion strains, locus YEL003W, strain gim4, hits give low values 0.967 | S. cerevisiae deletion strains, locus YEL037C, strain rad23, hits give low values 0.989 | S. cerevisiae deletion strains, locus YEL061C, strain CIN8 (second series), hits give low values 0.978 | S. cerevisiae deletion strains, locus YEL061C, strain CIN8, hits give low values 0.997 | S. cerevisiae deletion strains, locus YER015W, strain faa2, hits give low values 0.997 | S. cerevisiae deletion strains, locus YER016W, strain bim1, hits give low values 0.98 | S. cerevisiae deletion strains, locus YER110C, hits give low values 0.974 | S. cerevisiae deletion strains, locus YER111C, strain swi4, hits give low values 0.979 | S. cerevisiae deletion strains, locus YER155C, strain BEM2 (second series), hits give low values 1.02 | S. cerevisiae deletion strains, locus YER155C, strain BEM2, hits give low values 1.01 | S. cerevisiae deletion strains, locus YER167W, strain BCK2, hits give low values 0.981 | S. cerevisiae deletion strains, locus YFR010W, strain ubp6, hits give low values 0.955 | S. cerevisiae deletion strains, locus YGL078C, strain dbp3, hits give low values 0.972 | S. cerevisiae deletion strains, locus YGL086W, strain mad1, hits give low values 0.996 | S. cerevisiae deletion strains, locus YGL167C, strain pmr1, hits give low values 0.99 | S. cerevisiae deletion strains, locus YGL173C, strain kem1, hits give low values 0.964 | S. cerevisiae deletion strains, locus YGL227W, strain vid30, hits give low values 0.983 | S. cerevisiae deletion strains, locus YGL240W, strain doc1, hits give low values 0.978 | S. cerevisiae deletion strains, locus YGL248W, strain PDE1, hits give low values 0.989 | S. cerevisiae deletion strains, locus YGR135W, strain pre9, hits give low values 1 | S. cerevisiae deletion strains, locus YGR252W, strain gcn5, hits give low values 0.94 | S. cerevisiae deletion strains, locus YHR013C, strain ard1, hits give low values 1.01 | S. cerevisiae deletion strains, locus YHR027C, strain rpn1, hits give low values 0.993 | S. cerevisiae deletion strains, locus YHR030C, strain SLT2, hits give low values 0.991 | S. cerevisiae deletion strains, locus YHR079C, strain IRE1 (second series), hits give low values 0.991 | S. cerevisiae deletion strains, locus YHR094C, strain hxt1, hits give low values 0.975 | S. cerevisiae deletion strains, locus YHR129C, strain ARP1, hits give low values 0.995 | S. cerevisiae deletion strains, locus YHR142W, strain chs7, hits give low values 1 | S. cerevisiae deletion strains, locus YHR200W, strain rpn10, hits give low values 0.977 | S. cerevisiae deletion strains, locus YIL066C, strain RNR3, hits give low values 0.949 | S. cerevisiae deletion strains, locus YIL073C, strain SPO22, hits give low values 0.949 | S. cerevisiae deletion strains, locus YIL125W, strain kgd1, hits give low values 0.983 | S. cerevisiae deletion strains, locus YIR030C, strain dcg1, hits give low values 0.981 | S. cerevisiae deletion strains, locus YJL092W, strain hpr5, hits give low values 0.973 | S. cerevisiae deletion strains, locus YJL095W, strain BCK1 (second series), hits give low values 0.977 | S. cerevisiae deletion strains, locus YJL095W, strain BCK1, hits give low values 1.02 | S. cerevisiae deletion strains, locus YJL115W, strain asf1, hits give low values 0.987 | S. cerevisiae deletion strains, locus YJL129C, strain trk1, hits give low values 0.966 | S. cerevisiae deletion strains, locus YJL134W, strain LCB3, hits give low values 0.989 | S. cerevisiae deletion strains, locus YJL154C, strain vps35, hits give low values 0.996 | S. cerevisiae deletion strains, locus YJL164C, strain tpk1, hits give low values 1.02 | S. cerevisiae deletion strains, locus YJL166W, strain qcr8, hits give low values 0.976 | S. cerevisiae deletion strains, locus YJL168C, strain set2, hits give low values 0.99 | S. cerevisiae deletion strains, locus YJL187C, strain SWE1 (second series), hits give low values 0.976 | S. cerevisiae deletion strains, locus YJR043C, strain POL32, hits give low values 0.974 | S. cerevisiae deletion strains, locus YKL009W, strain mrt4, hits give low values 0.912 | S. cerevisiae deletion strains, locus YKL068W, hits give low values 0.978 | S. cerevisiae deletion strains, locus YKL085W, strain MDH1 (second series), hits give low values 0.973 | S. cerevisiae deletion strains, locus YKL085W, strain MDH1, hits give low values 0.973 | S. cerevisiae deletion strains, locus YKL160W, strain elf1, hits give low values 1.05 | S. cerevisiae deletion strains, locus YKR001C, strain vps1, hits give low values 0.982 | S. cerevisiae deletion strains, locus YKR026C, strain gcn3, hits give low values 0.978 | S. cerevisiae deletion strains, locus YKR091W, strain srl3, hits give low values 0.995 | S. cerevisiae deletion strains, locus YLL001W, strain dnm1, hits give low values 0.977 | S. cerevisiae deletion strains, locus YLL026W, hits give low values 0.974 | S. cerevisiae deletion strains, locus YLL041C, strain sdh2, hits give low values 0.998 | S. cerevisiae deletion strains, locus YLR027C, strain aat2, hits give low values 0.965 | S. cerevisiae deletion strains, locus YLR039C, strain RIC1, hits give low values 0.959 | S. cerevisiae deletion strains, locus YLR058C, strain SHM2, hits give low values 0.978 | S. cerevisiae deletion strains, locus YLR102C, strain apc9, hits give low values 0.979 | S. cerevisiae deletion strains, locus YLR221C, strain rsa3, hits give low values 0.987 | S. cerevisiae deletion strains, locus YLR258W, strain gsy2, hits give low values 1.02 | S. cerevisiae deletion strains, locus YLR262C, strain YPT6 (second series), hits give low values 1.03 | S. cerevisiae deletion strains, locus YLR268W, strain sec22, hits give low values 0.975 | S. cerevisiae deletion strains, locus YLR320W, strain mms22, hits give low values 0.999 | S. cerevisiae deletion strains, locus YLR342W, strain FKS1, hits give low values 0.995 | S. cerevisiae deletion strains, locus YLR357W, strain rsc2, hits give low values 1.01 | S. cerevisiae deletion strains, locus YLR370C, strain arc18, hits give low values 0.961 | S. cerevisiae deletion strains, locus YLR371W, strain rom2, hits give low values 0.982 | S. cerevisiae deletion strains, locus YLR384C, strain iki3, hits give low values 1.01 | S. cerevisiae deletion strains, locus YLR418C, strain cdc73, hits give low values 1.01 | S. cerevisiae deletion strains, locus YML016C, strain PPZ1, hits give low values 0.984 | S. cerevisiae deletion strains, locus YML032C, strain rad52, hits give low values 0.977 | S. cerevisiae deletion strains, locus YML120C, strain ndi1, hits give low values 1.02 | S. cerevisiae deletion strains, locus YML124C, strain tub3, hits give low values 0.993 | S. cerevisiae deletion strains, locus YMR058W, strain fet3, hits give low values 0.988 | S. cerevisiae deletion strains, locus YMR078C, strain ctf18, hits give low values 0.955 | S. cerevisiae deletion strains, locus YMR125W, strain sto1, hits give low values 1.02 | S. cerevisiae deletion strains, locus YMR129W, hits give low values 0.985 | S. cerevisiae deletion strains, locus YMR205C, strain PFK2, hits give low values 1.01 | S. cerevisiae deletion strains, locus YMR223W, strain ubp8, hits give low values 0.991 | S. cerevisiae deletion strains, locus YMR231W, strain pep5, hits give low values 0.979 | S. cerevisiae deletion strains, locus YMR263W, strain SAP30, hits give low values 0.969 | S. cerevisiae deletion strains, locus YMR307W, strain GAS1, hits give low values 1.05 | S. cerevisiae deletion strains, locus YNL067W, strain RPL9B, hits give low values 0.996 | S. cerevisiae deletion strains, locus YNL071W, strain lat1, hits give low values 0.999 | S. cerevisiae deletion strains, locus YNL128W, strain TEP1, hits give low values 0.971 | S. cerevisiae deletion strains, locus YNL153C, strain GIM3, hits give low values 0.985 | S. cerevisiae deletion strains, locus YNL209W, strain ssb2, hits give low values 0.992 | S. cerevisiae deletion strains, locus YNL233W, strain BNI4, hits give low values 1 | S. cerevisiae deletion strains, locus YNL248C, strain rpa49, hits give low values 0.984 | S. cerevisiae deletion strains, locus YNL250W, strain rad50, hits give low values 0.97 | S. cerevisiae deletion strains, locus YNL271C, strain bni1, hits give low values 0.979 | S. cerevisiae deletion strains, locus YNL298W, strain CLA4, hits give low values 0.968 | S. cerevisiae deletion strains, locus YNL307C, strain MCK1, hits give low values 0.991 | S. cerevisiae deletion strains, locus YNL322C, strain KRE1 (second series), hits give low values 0.985 | S. cerevisiae deletion strains, locus YNR049C, strain mso1, hits give low values 0.985 | S. cerevisiae deletion strains, locus YNR052C, strain pop2, hits give low values 0.98 | S. cerevisiae deletion strains, locus YOL006C, strain TOP1, hits give low values 0.959 | S. cerevisiae deletion strains, locus YOL012C, strain htz1 1.13 | S. cerevisiae deletion strains, locus YOL147C, strain pex11, hits give low values 0.987 | S. cerevisiae deletion strains, locus YOR001W, strain rrp6, hits give low values 0.919 | S. cerevisiae deletion strains, locus YOR061W, strain CKA2, hits give low values 0.966 | S. cerevisiae deletion strains, locus YOR069W, strain VPS5, hits give low values 0.992 | S. cerevisiae deletion strains, locus YOR070C, strain gyp1, hits give low values 1 | S. cerevisiae deletion strains, locus YOR080W, strain dia2, hits give low values 0.963 | S. cerevisiae deletion strains, locus YOR083W, strain WHI5, hits give low values 1.04 | S. cerevisiae deletion strains, locus YOR106W, strain vam3, hits give low values 1.03 | S. cerevisiae deletion strains, locus YOR136W, strain idh2, hits give low values 0.974 | S. cerevisiae deletion strains, locus YOR144C, strain elg1, hits give low values 0.989 | S. cerevisiae deletion strains, locus YOR184W, strain ser1, hits give low values 0.966 | S. cerevisiae deletion strains, locus YOR265W, strain rbl2, hits give low values 0.951 | S. cerevisiae deletion strains, locus YOR270C, strain vph1, hits give low values 0.879 | S. cerevisiae deletion strains, locus YOR290C, strain snf2, hits give low values 1.05 | S. cerevisiae deletion strains, locus YOR316C, strain cot1, hits give low values 0.982 | S. cerevisiae deletion strains, locus YPL051W, strain arl3, hits give low values 0.995 | S. cerevisiae deletion strains, locus YPL055C, strain LGE1, hits give low values 0.964 | S. cerevisiae deletion strains, locus YPL078C, strain atp4, hits give low values 1.05 | S. cerevisiae deletion strains, locus YPL106C, strain sse1, hits give low values 1.03 | S. cerevisiae deletion strains, locus YPL240C, strain hsp82, hits give low values 0.986 | S. cerevisiae deletion strains, locus YPR119W, strain clb2, hits give low values 0.983 | S. cerevisiae deletion strains, locus YPR141C, strain kar3, hits give low values 0.984 | S. cerevisiae deletion strains, locus YPR163C, strain tif3, hits give low values 0.989 | S. cerevisiae deletion strains, locus YPR167C, strain met16, hits give low values 0.984 | S. cerevisiae deletion strains, strain wtn01, hits give low values 0.94 | S. cerevisiae strains, strain wild type, hits give low values 0.993
active: S. cerevisiae deletion strains, locus YGL253W, strain hxk2, hits give low values 0.907
